About 83,000 compounds went through this panel and 20% of them were active in at least one assay; those are over-represented in the sample as a whole.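 Percent growth is the endpoint: 0 to 100 indicates growth inhibition (40 means 60% inhibition), 0 means no net growth, and negative values indicate cell death.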 Active and inactive are the calls of the source.

The test system of this assay is COLO 205 colon. The assay is described as follows: NCI-60 one-dose screen, 48 h (100 = growth as untreated, 0 = no growth, -100 = all killed). As to conditions: 10 µM unless noted. Here is the method:
Cells are grown in 96 well plates and exposed to the test compound for 48 hours. Compounds are tested at a single concentration, which is 10^-5 M for most compounds. The reported endpoint is percent growth (GI% or GIPRCNT), where numbers from 0 - 100% represent growth inhibition, and numbers from -100% - 0 represent cell death. For example, a value of 40 represents 60% growth inhibition. A value of 0 means no net growth occurred over the course of the experiment. A value of -40 indicates 40% of cells at the beginning of the experiment died by the end of the experiment. A value of -100 means all cells are dead at the end of the experiment.
NCI-60 Human Tumor Cell Lines Screen was performed using the standard one-dose NCI protocol, which is described in more detail at https://dtp.cancer.gov/discovery_development/nci-60/default.htm.
Compounds with GIPRCNT values below 10 were considered active. Activity score was based on GIPRCNT using the following formula: […]
Score is 0 for GIPRCNT values of 100 or above, 50 for GIPRCNT values of 0, and 100 for GIPRCNT values of -100.
Turning to `O=C(NCCO)C(F)(F)F`, the growth is 110% (inactive).

On to `CCCCCCCCCC[N+](C)(C)C`, for which the growth is -49.9% (active).

For the molecule `Nc1ccc(S(=O)(=O)c2ccc(NO)cc2)cc1`, the growth is 111% (inactive).

For the molecule `CCCC(=O)Nc1ccccc1C(=O)O`, the growth is 97% (inactive).

On to `COC(=O)c1cc(=O)nc(N/N=C/c2ccccc2O)s1`, for which the growth was 93% (inactive).

For `COC(=O)c1ccc2[nH]c(O)c(C(=Nc3ccc(N(C)C(=O)CN4CCN(C)CC4)cc3)c3ccc4c(c3)OCO4)c2c1`, the growth was -54.4% (active).

For `COc1ccc(/C=C2\SC(=O)N(Cc3cc(=O)oc4ccc(OC)cc34)C2=O)cc1`, the growth was 111% (inactive).

For the molecule `NCCCOc1cc(Cl)ccc1NC(=O)c1cc2ccccc2cc1OCCCN`, the growth is -88% (active).

`Cc1ccc(C(=O)C(Br)C(Br)c2ccccc2)cc1` (stereo not given): the growth was 52.8% (inactive).

Consider `Cc1sc(NC(=O)c2ccc(C(C)(C)C)cc2)c(C(=O)O)c1C`, for which the growth is 55.6% (inactive).

For the molecule `C/C(=N\Nc1ccc(Cl)cn1)c1ccccn1`, the growth is 9.59% (active).

In the case of `CN(CCC#N)c1ccc(/C=C(\C#N)c2cccc(C(F)(F)F)c2)cc1`, the growth is 49.5% (inactive).

In the case of `COc1ccc(/C=C2\CCCC3=C2N=C2SC=NN2C3c2ccc(OC)c(OC)c2)cc1OC` (stereo not given), the growth was 22.7% (inactive).

For `COc1ccc(CN2C(=O)/C(=C\C(=O)c3ccc(OCCN4CCCCC4)cc3)c3ccccc32)cc1`, the growth is 76.7% (inactive).

Turning to `Cc1nc2c(nnn2-c2ccccc2)c2nc(-c3ccc(Cl)cc3)oc(=O)c12`, the growth is 120% (inactive).

`CSC1=Nc2c(c(C)c(-c3ccccc3)n2CCCCl)C2=NC(=O)CN12`: the growth was 79.1% (inactive).

`COc1ccc2cn3c4ccc(O)cc4[nH]c(=O)c3c2c1`: the growth is -7.26% (active).

As to `COc1ccc(-c2nc(SCC(C)C)nc(Nc3ccc(C(=O)O)cc3)c2C#N)cc1`, the growth was 89.7% (inactive).

In the case of `O=C(N/N=C/c1cc(Cl)ccc1O)C(=O)N/N=C/c1cc(Cl)ccc1O`, the growth was 75.2% (inactive).

Turning to `NNC(=S)N1N=C(c2cc3ccccc3o2)CC1c1c[nH]c2ccccc12` (stereo not given), the growth was 52.2% (inactive).

In the case of `Ic1ccc(SSc2ccc(I)cc2)cc1`, the growth is 124% (inactive).

Turning to `CC(=O)C(CO)C(=O)Nc1ccccc1` (stereo not given), the growth is 99.5% (inactive).

On to `[2H]c1nc(=Nc2cc(NC(=O)C=C)c(N(C)CCN(C)C)cc2OC)[nH]c(-c2cn(C([2H])([2H])[2H])c3ccccc23)c1[2H]`, for which the growth was 29.4% (inactive).

For `COc1cc2cc3cc4cc(OC)c(OC)cc4c(C)[n+]3cc2cc1OC` (tested in a mixture with another compound), the growth was 111% (inactive).

Consider `c1ccc(Nc2ncc3c(n2)-c2cccn2CC3)cc1`, for which the growth was 112% (inactive).

Turning to `CNCCCNCCCCNCCCN1C(=O)c2ccc3c4c(ccc(c24)C1=O)C(=O)N(CCCNCc1ccccc1OC)C3=O`, the growth was 10.8% (inactive).

For the molecule `O=C1C=C(OCC=C(C(F)(F)F)C(F)(F)F)c2ccccc2C1=O`, the growth is 52.7% (inactive).

`O=C(Nc1ccc(Cl)c(Cl)c1)O/N=C\c1c(Cl)ccc([N+](=O)[O-])c1Cl`: the growth was -83.3% (active).

For the molecule `CC(C)CSc1nc(-c2ccc(F)cc2)c(C#N)c(N2CCCCC2)n1`, the growth was 96.2% (inactive).

For the molecule `CCCNC(=O)Oc1ccc(/C(=C(/CC)Cc2ccccc2)c2ccc(OCCN(CC)CC)cc2)cc1`, the growth was -49% (active).

With `CN1NC(c2ccccc2)NN(C)C1=O`, the growth is 105% (inactive).

`COc1ccc(Cn2cc3c(c2-c2ccc(O)cc2)CCc2cnoc2-3)cc1`: the growth was -17.6% (active).

As to `O=c1[nH]c2cc(O)ccc2n2cc3c(F)cccc3c12`, the growth was 66.2% (inactive).

On to `COc1ccc(C(=O)N2N=C(c3ccc(Br)cc3)CC2c2cn(-c3ccccc3)nc2-c2ccccc2)cc1` (stereo not given), for which the growth is 26.2% (inactive).

As for `COc1ccc(/C=C/C(=O)/C=C/c2cc3ccccc3[nH]c2=O)cc1`, the growth was 55.8% (inactive).

As to `CCCCCCCCC1OC1CCCCCCCC(=O)O` (stereo not given), the growth is 105% (inactive).

`COc1cc(Cn2ccc3c2-c2oncc2CC3)cc(OC)c1`: the growth is 26.1% (inactive).

With `O=C1C(=O)c2ccccc2C(O)=C1CCCc1ccc(C2CCCC2)cc1`, the growth is 54.7% (inactive).

For the molecule `COc1ccccc1Nc1nnc(COc2ccc(CNC(=O)CCCC/C=C/C(C)C)cc2OC)o1`, the growth is 125% (inactive).

Turning to `O=S(=O)(O)c1ccc2c(c1)Sc1cc(S(=O)(=O)O)ccc1O2`, the growth is 111% (inactive).

(Values after PubChem BioAssay (NCI).)
